In PubChem BioAssay (NCATS):
Records with an inconclusive call do not appear. Active and inactive are the calls of the source. The call rests on the fitted dose curve; in most records, active means well fitted curve in the direction sought with a large enough effect; inconclusive means small, poorly fitted or top-dose-only effect, or another doubt; inactive means no such curve, though single readings can be large; an effect the other way counts as inactive or inconclusive.

How the values were obtained:
[1] = tested on: MCC-13; assay: qHTS assay to identify novel small-molecules to repurpose for Merkel cell carcinoma treatment (AID 1296009); conditions: MCC and control cell lines, CellTiter-Glo viability, 72 h; series mostly up to 46 µM; further: nearly all actives have a fitted effect of over 60% in size
How it was run: (§1)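 Viability readout: ATP luminescence (CellTiter-Glo) after 72 hr drug exposure at 37 degree celsius. Dose-response format was 8 points for NPC and 11 points for MIPE; data normalized to in-plate controls.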

[2] = tested on: MCC-26; assay: as above; conditions: MCC and control cell lines, CellTiter-Glo viability, 72 h; series mostly up to 46 µM
How it was run: as §1

[3] = tested on: MKL-1; assay: as above; conditions: MCC and control cell lines, CellTiter-Glo viability, 72 h; series mostly up to 46 µM
How it was run: as §1

[4] = tested on: MKL-2; assay: as above; conditions: MCC and control cell lines, CellTiter-Glo viability, 72 h; series mostly up to 46 µM
How it was run: as §1

[5] = tested on: UISO; assay: as above; conditions: MCC and control cell lines, CellTiter-Glo viability, 72 h; series mostly up to 46 µM
How it was run: as §1

[6] = tested on: WaGa; assay: as above; conditions: MCC and control cell lines, CellTiter-Glo viability, 72 h; series mostly up to 46 µM
How it was run: as §1

[7] = tested on: C33A; assay: Primary qHTS to identify gynecologic anti-cancer compounds using libraries of approved drugs and bioactive compounds (AID 1345084); conditions: Gynecologic cancer cell panel viability, ATPlite luminescence, 48 h; series mostly up to 57.5 µM; further: nearly all actives have a fitted effect of over 55% in size
How it was run: (§2)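 Five-point cytotoxicity, 48 h drug exposure at 37 C, 5% CO2, on cells seeded 16 h beforehand. ATP content read by ATPlite luminescence.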

[8] = tested on: CAOV3; assay: as above; conditions: Gynecologic cancer cell panel viability, ATPlite luminescence, 48 h; series mostly up to 57.5 µM
How it was run: as §2

[9] = tested on: CASKI; assay: as above; conditions: Gynecologic cancer cell panel viability, ATPlite luminescence, 48 h; series mostly up to 57.5 µM
How it was run: as §2

Measured: Potency

COc1ccc(/C=N/NC(=O)c2ccncc2)cc1OC
inactive: all assays above

OC[C@H]1O[C@@H]2O[C@H]3[C@H](O)[C@@H](O)[C@@H](O[C@H]4[C@H](O)[C@@H](O)[C@@H](O[C@H]5[C@H](O)[C@@H](O)[C@@H](O[C@H]6[C@H](O)[C@@H](O)[C@@H](O[C@H]7[C@H](O)[C@@H](O)[C@@H](O[C@H]8[C@H](O)[C@@H](O)[C@@H](O[C@H]1[C@H](O)[C@H]2O)O[C@@H]8CO)O[C@@H]7CO)O[C@@H]6CO)O[C@@H]5CO)O[C@@H]4CO)O[C@@H]3CO
inactive: all assays above

COc1cc(C(=O)N2CCCCCCC2)cc(OC)c1OC
inactive: all assays above

Cc1cccc(C)c1NC(=O)CN1CCCC1
inactive: all assays above

Cc1cccc(C)c1NC(=O)c1ccccc1C(=O)O
inactive: all assays above

CC(=O)O[C@H]1C[C@@H]2CC[C@@H]3[C@H](CC[C@@]4(C)[C@H]3C[C@H]([N+]3(C)CCCCC3)[C@@H]4OC(C)=O)[C@@]2(C)C[C@@H]1N1CCCCC1
inactive: all assays above

Cc1cc(-c2ccccc2)nnc1NCCN1CCOCC1
inactive: all assays above

CC(C(=O)O)c1cccc(Oc2ccccc2)c1 (stereo not drawn)
inactive: all assays above

Nc1nc(-c2ccccc2)c(Br)c(=O)[nH]1
inactive: all assays above

N#C/C(=C1\SCC(c2ccccc2Cl)S1)n1ccnc1 (stereo not drawn)
inactive: all assays above

CN1CCN(c2cc3c(cc2F)c(=O)c(C(=O)O)cn3-c2ccc(F)cc2)CC1
inactive: all assays above

CCCN(CCC)S(=O)(=O)c1ccc(C(=O)O)cc1
not listed: [8]
inactive: all other assays above

CCOc1ccc(NC(C)=O)cc1
not listed: [8]
inactive: all other assays above

c1ccc(-c2nc[nH]c2-c2ccccc2)cc1
not listed: [7] | [8]
inactive: all other assays above

C=CCN1CCc2nc(N)sc2CC1
not listed: [8]
inactive: all other assays above

Clc1cccc(C(c2ccc3nc[nH]c3c2)n2ccnc2)c1 (stereo not drawn)
not listed: [8]
inactive: all other assays above

CC1(C)OC[C@@H]2O[C@@]3(C(=O)O)OC(C)(C)O[C@H]3[C@@H]2O1
not listed: [8]
inactive: all other assays above

C#C[C@]1(O)CC[C@H]2[C@@H]3CCC4=Cc5oncc5C[C@]4(C)[C@H]3CC[C@@]21C
not listed: [8]
inactive: all other assays above

OC1C(O)C(O)C(O)C(O)C1O (stereo not drawn)
inactive: all assays above

CCCCNC(=O)NS(=O)(=O)c1ccc(N)cc1
not listed: [8]
inactive: all other assays above

Cc1ncc(CO)c(C=O)c1O
inactive: all assays above

CCCCC(CC)COC(=O)/C=C/c1ccc(OC)cc1 (stereo not drawn)
inactive: all assays above

CCN(CC)CCOC(=O)C1(c2ccccc2)CCCC1
inactive: all assays above
